Measured values from PubChem BioAssay AID504545 (Broad Institute, 2011).
Results with a measured potency or affinity are listed apart. Inconclusive results are not listed. Unmarked numbers belong to inactive results. How the calls were made is not given here.

Molecular target: Cyclin-dependent kinase 5 activator 1 (Homo sapiens) + Cyclin-dependent kinase 5 (Homo sapiens) (UniProt Q15078+Q00535)
Test: blockade of human CDK5 activity – biochemical, cherry-picked samples, set 2, dose response (AID 504545)
Settings: CDK5/p35 kinase activity, biochemical plate reader; series mostly up to 30 µM; activity change, negative = inhibition: at the top concentration

Chain of Cyclin-dependent kinase 5 activator 1 (Homo sapiens) + Cyclin-dependent kinase 5 (Homo sapiens) (Q00535 whole entry, looked up): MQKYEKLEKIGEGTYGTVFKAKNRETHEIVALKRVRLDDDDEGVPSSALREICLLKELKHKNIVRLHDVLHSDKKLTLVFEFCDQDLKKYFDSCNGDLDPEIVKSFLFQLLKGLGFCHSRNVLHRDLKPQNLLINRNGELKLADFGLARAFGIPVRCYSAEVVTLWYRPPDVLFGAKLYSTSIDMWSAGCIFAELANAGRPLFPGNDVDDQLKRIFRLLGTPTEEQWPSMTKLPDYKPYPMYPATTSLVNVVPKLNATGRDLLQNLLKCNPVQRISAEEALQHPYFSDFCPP
Chain of Cyclin-dependent kinase 5 activator 1 (Homo sapiens) + Cyclin-dependent kinase 5 (Homo sapiens) (Q15078 whole entry, looked up): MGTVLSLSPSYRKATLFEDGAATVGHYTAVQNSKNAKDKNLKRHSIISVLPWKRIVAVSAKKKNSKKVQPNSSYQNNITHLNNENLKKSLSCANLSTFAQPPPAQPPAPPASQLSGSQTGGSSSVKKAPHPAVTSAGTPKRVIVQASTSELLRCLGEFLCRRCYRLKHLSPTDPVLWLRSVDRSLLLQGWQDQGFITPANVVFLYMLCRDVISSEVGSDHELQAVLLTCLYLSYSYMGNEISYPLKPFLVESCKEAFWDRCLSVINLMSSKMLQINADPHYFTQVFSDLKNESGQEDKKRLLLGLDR

Point of comparison: `COc1ccc2ccc3ccc(OC)c(OC(C)=O)c3c2c1`, “activity change, negative = inhibition” value -3.35%. Against it:
- CCc1cc(C(=O)c2ccc(OC)cc2)c(N)s1 — higher, 13%
- Oc1ccc(C=NNc2ccccn2)c(O)c1 — lower, -16.7%
- Clc1cnc(N/N=C/c2ccncc2)c(Cl)c1 — lower, -12.7%
- Cc1nn(-c2ccccn2)c2c1C(=O)CC(C)(C)C2Br (centres undefined) — higher, 5.29%
- Cc1ccc2nc(NCc3ccccc3)c(C#N)cc2c1 — higher, 15.1%
- Clc1cncc(Cl)c1N/N=C/c1ccccc1 — higher, 8.75%
- COc1cc(OC)c(C(=O)N2CCN(c3ccccn3)CC2)cc1OC — higher, 4.37%
- CCN1C(=O)/C(=C2/Sc3ccc(OC)cc3N2C)SC1=Nc1cccc(O)c1 — higher, 13%
- O=C(c1ccc(F)cc1)c1cnc(Nc2ccccc2)s1 — lower, -8.57%
- COc1ccc(C(=O)c2sc(Nc3ccccc3F)nc2N)cc1 — lower, -8.79%
- O=[N+]([O-])c1ccc2c(c1)/C(=N\O)c1ccccc1-2 — lower, -11.8%
- COc1cc(OC)cc(C(=O)N2CCN(c3ccccn3)CC2)c1 — higher, 1.08%
- CN(C)N1C(N)=C(C#N)C(c2cccs2)C2=C1CCCC2=O (centres undefined) — lower, -19.4%
- CC(C)n1cnc2c(NCc3ccc(S(N)(=O)=O)cc3)nc(NCc3ccc(S(N)(=O)=O)cc3)nc21 — lower, -18.7%
- Clc1ccc(N/N=C/c2ccncc2)cc1Cl — lower, -9.21%
- Oc1ccc(/C=N/Nc2cccc(Cl)n2)c(O)c1 — higher, -0.378%
- O=C(c1ccc2c(c1)OCCO2)N1CCN(c2ccccn2)CC1 — higher, 18.1%
- CC(C)(C)N=Cc1c(O)ccc2oc3c(c12)CCCC3 — higher, -1.17%
- CC(=O)[C@H]1CC[C@H]2[C@@H]3CC=C4C[C@@H](OS(=O)(=O)O)CC[C@]4(C)[C@H]3CC[C@]12C — lower, -5.29%
- O=C(c1ccc2c(c1)OCO2)N1CCN(c2ccccn2)CC1 — higher, 13.9%
- Clc1cccc(Cl)c1/C=N/Nc1c(Cl)cncc1Cl — lower, -9.72%
- S=C(c1ccc(OCc2ccccc2)cc1)N1CCCC1 — higher, -1.92%
- O=C(NNC(=O)c1cccs1)c1ccccc1 — lower, -8.86%
- O=C(O)c1ccc(/C=N/Nc2ncc(C(F)(F)F)cc2Cl)cc1 — lower, -5.86%
- CC(C)n1cnc2c(N(C)c3cccc(Cl)c3)nc(N(CCO)CCO)nc21 — higher, 3.33%
- C=CC(=O)Nc1ccc(Nc2ccnc(Nc3ccc(N4CCN(C)CC4)cc3)n2)cc1 — higher, 14.6%
- NC(=S)N/N=C/c1c(O)c(Br)cc2oc3c(c12)CCCC3 — lower, -15.6%
- Cc1ccc2[nH]c(C(F)(F)F)cc(=O)c2c1 — higher, 12.4%
